The record followed here is PubChem BioAssay (NCATS).

Records with an inconclusive call do not appear. A call without a number means that no potency is given here. Activity calls are given as the source filed them. Calls follow the shape of the dose curve; as a rule, active = well fitted cell-killing curve with a large enough effect; inconclusive = small, poorly fitted or top-dose-only effect, or effect the other way; inactive = flat fitted curve, though single readings scatter. Where a SMILES comes first, the peptide text is derived from it. [ ]: non-standard residue; d: D form.
Potency is read from the fitted curve at half-maximal effect.

The subject of the test is SKOV3. As to the kind of experiment: Primary qHTS to identify gynecologic anti-cancer compounds using libraries of approved drugs and bioactive compounds (AID 1345084). Also: nearly all actives have a fitted effect of over 55% in size. Conditions: Gynecologic cancer cell panel viability, ATPlite luminescence, 48 h; series mostly up to 57.5 µM. The method in brief: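 Cells, 1,000 per well, plated 16 h, then exposed 48 h at 37 C to compounds. Viability by ATPlite luminescence after 15 min at room temperature.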
With `CN1Cc2c(N)cccc2C(c2ccccc2)C1` (stereo not drawn), the Potency entry was “inactive”.
On the same count and under the same terms, in the case of `C(#Cc1cccc(CN2CCOCC2)c1)CCN1CCCCC1` it was “inactive”.
For the compound `C/C=C(\C)C(=O)O[C@H]1[C@H](O)[C@]2(COC(C)=O)[C@H](O)C[C@]3(C)C(=CCC4[C@@]5(C)CC[C@H](O[C@@H]6O[C@H](C(=O)O)[C@@H](O[C@@H]7O[C@H](CO)[C@@H](O)[C@H](O)[C@H]7O)[C@H](O)[C@H]6O[C@@H]6O[C@H](CO)[C@@H](O)[C@H](O)[C@H]6O)[C@](C)(CO)C5CC[C@]43C)[C@@H]2CC1(C)C` (stereo partly drawn), the activity change, negative = cytotoxicity is 20.3% [at 11.6 µM] (inactive).
Consider `C[C@]12C=CC(=O)C=C1CC[C@@H]1[C@@H]2[C@@H](O)C[C@@]2(C)[C@H]1CC[C@]2(O)C(=O)COC(=O)CCC(=O)O`, for which the Potency entry was “inactive”.
Same read-out and setting: the value for `CC1=C2[C@@H]([C@H](C)CC[C@H]2/C=C(\C)C(=O)O)[C@H](O)C1` was “inactive”; that for `CC(=O)c1c(C)cc(O[C@@H]2O[C@H](CO)[C@@H](O)[C@H](O)[C@H]2O)cc1O` was “inactive”; that for `OC[C@H]1O[C@@H](OCCc2ccc(O)cc2)[C@H](O)[C@@H](O)[C@@H]1O` was “inactive”.
For `C[C@@H]1C[C@H]2[C@@H]3CCC4=CC(=O)C=C[C@]4(C)[C@@]3(F)[C@@H](O)C[C@]2(C)[C@@]1(O)C(=O)COP(=O)(O)O`, the Potency entry is “inactive”.
As to `CC(=O)N1CCN(NC(=O)c2ccc(F)cc2)CC1`, the Potency result is “inactive”.
On the same count and under the same terms, in the case of `NC(Cc1c[nH]c2ccccc12)C(=O)NC(CCC(=O)O)C(=O)O` (stereo not drawn) it was “inactive”.
For `CC[C@H](/C=C/[C@@H](C)[C@H]1CC[C@H]2[C@@H]3CC=C4C[C@@H](O)CC[C@]4(C)[C@H]3CC[C@]12C)C(C)C`, the activity change, negative = cytotoxicity was 8.88% [at 6.55 µM] (inactive).
On to `CCOc1ccc(C(Nc2ccccn2)c2ccc3ccc(C)nc3c2O)cc1C` (stereo not drawn), for which the Potency entry was “inactive”.
Still for that read-out and setting: the value for `COc1cc(C2Oc3c(OC)cc(/C=C/C(=O)OC[C@H]4O[C@@H](OC(C)(C)C(=O)O)[C@H](O)[C@@H](O)[C@@H]4O)cc3C2CO)ccc1O` (stereo partly drawn) was “inactive”.
On to `COC1=CC(=O)C[C@@H](C)[C@]12Oc1cc(OC)cc(OC)c1C2=O`, for which the Potency entry is “inactive”.
The same measure, in the same setting: in the case of `COc1c(C)c(OCC=C(C)C)cc2c1C(=O)NC2=O` it was “inactive”.
For `C[C@]12CCC(=O)C=C1[C@@H](O)C[C@@H]1[C@@H]2[C@@H](O)C[C@@]2(C)[C@H]1CC[C@]2(O)C(=O)CO`, the Potency result is “inactive”.
On to `Cn1c(=O)cc(N2CCCC(N)C2)n(Cc2ccccc2C#N)c1=O` (stereo not drawn), for which the Potency entry was “inactive”.
Take `CC(=O)O[C@H]1C[C@@H]2[C@]3(CC[C@]4(C)[C@@H](C5(C)CCC(C(C)(C)O)O5)[C@@H](O)C[C@@]24C)C[C@@]32CC[C@H](O[C@@H]3OC[C@@H](O)[C@H](O)[C@H]3O)C(C)(C)[C@H]12` (stereo partly drawn): the Potency result was “inactive”.
Same read-out and setting: the value for `COc1cc(C[C@H]2COC(=O)[C@@H]2Cc2ccc(O)c(OC)c2)ccc1O` was “inactive”; that for `CCC(=O)NS(=O)(=O)c1ccc(-c2c(-c3ccccc3)noc2C)cc1` was “inactive”; that for `C=CC(C)(O)CO[C@@H]1O[C@H](CO)[C@@H](O)[C@H](O)[C@H]1O` (stereo partly drawn) was “inactive”.
Take `Clc1ccc(CN[C@H]2CCN(c3ncc(Br)cn3)C2)c(Cl)c1`: the Potency entry was “inactive”.
In the case of `CC(C)C(=O)c1cn(CC(=O)COc2ccc(Oc3ccccc3)cc2)c2ccc(C(=O)O)cc12`, the Potency result is “inactive”.
Same read-out and setting: in the case of `CC(C)C1=CC2=CCC3[C@](C)(CCC[C@@]3(C)C(=O)O)C2CC1O` (stereo partly drawn) it was “inactive”; in that of `CC[C@H]1OC(=O)C[C@@H](O)[C@H](C)[C@@H](O[C@@H]2O[C@H](C)[C@@H](O)[C@H](N(C)C)[C@H]2O)[C@@H](CCN2C[C@H](C)C[C@H](C)C2)C[C@@H](C)C(=O)/C=C/C(C)=C/[C@@H]1CO[C@@H]1O[C@H](C)[C@@H](O)[C@@H](OC)[C@H]1OC`, “inactive”; in that of `CC(C)NC[C@H](O)COc1ccc(CCOCC2CC2)cc1`, “inactive”.
Still for that read-out and setting: in the case of `CC(=O)OC(C)OC(=O)C(C)c1ccc(-c2ccccc2)c(F)c1` (stereo not drawn) it was “inactive”.
Still for that read-out and setting: in the case of `C=C1C(=O)O[C@H]2[C@H]1[C@@H](OC(=O)C(C)CO)C[C@@]1(C)[C@H](O)CCC(=O)[C@H]21` (stereo partly drawn) it was “inactive”.
Take `CCC(C)(O)C(O)C(=O)OCc1ccc(O[C@@H]2O[C@H](CO)[C@@H](O)[C@H](O)[C@H]2O)c(OC)c1` (stereo partly drawn): the Potency entry is “inactive”.
Still for that read-out and setting: the value for `NS(=O)(=O)OC[C@@H]1C[C@@H](n2ccc3c(N[C@H]4CCc5ccccc54)ncnc32)C[C@@H]1O` was 10 µM (active); that for `COc1ccc(C[C@H](N)C(=O)N[C@H]2[C@@H](O)[C@H](n3cnc4c(N(C)C)ncnc43)O[C@@H]2CO)cc1` was 3.55 µM (active); that for `C[C@H](NCc1ccc(OCc2ccccc2F)cc1)C(N)=O` was “inactive”.
As to `CC(=O)N[C@H](Cc1ccc(O)cc1)C(=O)N[C@H](CCCN=C(N)N)C(=O)N[C@H](Cc1ccccc1)C(N)=O` (Ac-[dY]-[dR]-[dF]-NH2), the Potency result was “inactive”.
The same measure, in the same setting: the value for `Nc1ncnc2c1ncn2[C@H]1CCCO1` was “inactive”; that for `CCC(=O)O[C@]1(C(=O)CCl)[C@@H](C)C[C@H]2[C@@H]3C[C@H](F)C4=CC(=O)C=C[C@]4(C)[C@@]3(F)[C@@H](O)C[C@@]21C` was “inactive”; that for `CCOc1ccc(-c2ccc(Cn3c(CC(C)(C)C(=O)O)c(SC(C)(C)C)c4cc(OCc5ccc(C)cn5)ccc43)cc2)cn1` was “inactive”.
As to `CC1OC(OC2C(CO)OC(OCC3OC(OC(=O)C45CCC(C)(C)CC4C4=CCC6C7(C)CCC(OC8OC(C(=O)O)C(O)C(OC9OC(CO)C(O)C(O)C9O)C8O)C(C)(C)C7CCC6(C)C4(C)CC5)C(O)C(O)C3O)C(O)C2O)C(O)C(O)C1O` (stereo not drawn), the activity change, negative = cytotoxicity is 21% [at 6.55 µM] (inactive).
As for `CC1CCC2(C)C(CC(O)C(O)C23CO3)C1(C)CCC1=CC(=O)OC1O` (stereo not drawn), the Potency result was “inactive”.
